Data published in PubChem BioAssay AID1985 (Southern Research Specialized Biocontainment Screening …, 2009).
In all, about 2,300 compounds went through this assay and about 1,000 (43%) were called active. The rule behind the calls is not given here. So high a share suggests a set chosen from earlier hits. Some of the results follow. Results with a measured potency or affinity are listed apart.

experiment: modified counter assay using GFP fluorescence, PhoP regulon inhibitor project, dose response (AID 1985); details: S. Typhi, 4 h; series mostly up to 150 µM; inhibition: at the top concentration

| SMILES | inhibition |
| --- | --- |
| O=C(NCCOc1ccccc1)c1ncn[nH]1 | 16.9% (inactive) |
| O=C(OCCCN1C(=O)c2ccccc2C1=O)c1ccco1 | -4.23% (inactive) |
| CC(C)CCNC(=O)c1cc2c(s1)-c1ccccc1S(=O)(=O)C2 | 3.1% (inactive) |
| CN1CCc2c(sc3c2C(=O)NC(c2ccc4c(c2)OCO4)N3)C1 (configuration not stated) | -33.9% (inactive) |
| NS(=O)(=O)c1ccc(CNc2ccc3ccccc3n2)cc1 | 15% (inactive) |
| CCOC(=O)C1CCN(C(=O)CCc2nc3ccccc3[nH]2)CC1 | 22.6% (inactive) |
| O=C(CSc1ccccc1)N1CCC(N2CCC(C(=O)N3CCCC3)CC2)CC1 | -2.03% (inactive) |
| Cc1c(CC(=O)N2CCC(C(N)=O)CC2)c(=O)oc2cc3c(cc12)CCC1(CCCCC1)O3 | -10.6% (inactive) |
| C#CCOCCOCCOCCNc1nc(N2CCN(C(=O)CCCCCCCCCCNC(=O)Cn3cc(CCCCCN)nn3)CC2)nc(N2CCN(C(=O)CCCCCCCCCCNC(=O)[C@@H]([C@H](C)O)n3cc(C)nn3)CC2)n1 | -35.2% (inactive) |
| Cc1nc2ccccn2c1/C(O)=C1\C(=O)C(=O)N(CCN2CCOCC2)C1c1cccnc1 (configuration not stated) | -35% (inactive) |
| COc1cccc(/C=C/C(=O)c2cccc([N+](=O)[O-])c2)c1OC | 10.9% (inactive) |
| CCOC(=O)c1ccc(N2Cc3ccccc3C2=NC(=O)c2cccc([N+](=O)[O-])c2)cc1 | -10.3% (inactive) |
| CC(C(=O)c1ccc2ccccc2c1)N1CCCCC1 (configuration not stated) | -3.94% (inactive) |
| CCC(=O)Nc1nnc(-c2ccco2)o1 | -4.91% (inactive) |
| O=C(Nc1nnc(-c2cccs2)o1)c1cccc(F)c1 | -40.7% (inactive) |
| COc1ccccc1C(=O)Nc1nnc(-c2ccc(Cl)cc2)o1 | 38.2% (inactive) |
| O=C(Nc1nnc(-c2cccs2)o1)c1cccc(C(F)(F)F)c1 | 38.8% (inactive) |
| C=CCn1c(O)c(N=NC(=O)c2cccnc2)c2cc(Br)ccc21 | -23% (inactive) |
| O=C(N/N=C/c1cccc(OCc2ccccc2)c1)c1cccs1 | 33.8% (inactive) |
| NC1=NC(c2cccc(O)c2)n2c(nc3ccccc32)N1 (configuration not stated) | -20.6% (inactive) |
| CCOC(=O)c1ccccc1-n1c(C)cc(C2N=C(N)Nc3nc4ccccc4n32)c1C (configuration not stated) | 20.7% (inactive) |
| Cc1cc(C)c(S(=O)(=O)Nc2ccccc2C(=O)OCC(=O)NCc2ccccc2)c(C)c1 | 20% (inactive) |
| NC(=O)c1ccsc1NC(=O)c1ccc2c(c1)CCCC2 | -18.3% (inactive) |
| COc1ccc(N2CCN(c3cc(C)c4ccc(O)cc4n3)CC2)cc1 | 6.15% (inactive) |

| SMILES | inhibition |
| --- | --- |
| CCOC(=O)C(CC)Sc1ccc2nnc(-c3cccnc3)n2n1 (configuration not stated) | 8.03% (inactive) |
| COc1ccc(OC)c(C2=NO[C@@H]3C(=O)N(c4cc(Cl)ccc4OC)C(=O)[C@H]23)c1 | 17% (inactive) |
| Fc1cccc(NC(=S)NCc2ccc(Cl)cc2)c1 | -3.23% (inactive) |
| O=[N+]([O-])c1cccnc1S(=O)(=O)c1ccccc1 | 5.89% (inactive) |
| CCCCCNc1nc(N2CCCC2)c2c(c1C#N)CCN(C)C2 | 19% (inactive) |
| O=C(NCCO)C(=O)c1c(-c2ccc(Cl)cc2)cc2ccccn12 | -11.6% (inactive) |
| COCCn1c(SCC(=O)Nc2nnc(C)s2)nnc1-c1c[nH]c2ccccc12 | -7.27% (inactive) |
| CCCCNC(=O)NS(=O)(=O)c1ccc(C(=O)OC)o1 | -19% (inactive) |
| O=C(COc1ccc(Cl)cc1)Nc1cccc(-c2ccc3nncn3n2)c1 | 17.3% (inactive) |
| Cc1cnc(C(=O)OCC(=O)Nc2cccc(Cl)c2)cn1 | 1.01% (inactive) |
| Nn1cnnc1SCC(=O)Nc1ccc(C2CCCCC2)cc1 | 8.77% (inactive) |
| O=C(Cc1ccccc1)NCC(=O)Nc1cccc(Cl)c1 | -7.98% (inactive) |
| CCC(Sc1nc2ccncc2[nH]1)C(=O)Nc1ccc(C)c(Cl)c1 (configuration not stated) | 12.9% (inactive) |
| CCCCC(=O)Nc1ccc(F)c(Cl)c1 | 9.09% (inactive) |
| Cc1ccc(NC(=O)c2cc(NC(=O)CCCC(=O)O)ccc2Cl)cc1Cl | -2.02% (inactive) |
| Cc1cccc(NC(=O)CSc2nc3c([nH]c4ccccc43)c(=O)n2C)c1 | 11.8% (inactive) |
| CCS(=O)(=O)N1CCN(C2CCC(c3ccccc3)CC2)CC1 (configuration not stated) | 17.6% (inactive) |
| C[N+]12CN3CN(CN(C3)C1)C2 | -32.6% (inactive) |
| CCOC(=O)c1ccc(NC(=O)CSC(=S)N2CCOCC2)cc1 | 5.39% (inactive) |
| CC1CCN(CCC(=O)Nc2ccc(Cl)cc2)CC1 | 21.7% (inactive) |
| COCc1[nH]nc2c1C(c1c(F)cccc1Cl)C(C#N)=C(N)O2 (configuration not stated) | -5.17% (inactive) |
| CCOC(=O)c1cnn2c1[nH]c(=O)c1ccccc12 | 29.2% (inactive) |
| O=C(CCC(=O)Nc1nnc(C2CCCCC2)s1)NCC1CCCO1 (configuration not stated) | 14.5% (inactive) |
| CCCC1C(c2ccc(OC)cc2)C(C#N)(C#N)C2(C#N)CC1(N)NC2=O (configuration not stated) | -9.05% (inactive) |

| SMILES | inhibition |
| --- | --- |
| COc1ccc(C2CC(=O)N3CN(Cc4ccco4)CSC3=C2C#N)cc1 (configuration not stated) | 5.1% (inactive) |
| CC(C)c1cc(C(=O)Nc2ccc3c(c2)OCO3)no1 | -33.7% (inactive) |
| CCOC(=O)c1sc(N)c(C(=O)OC)c1C | -7.16% (inactive) |
| Oc1ccc(C=Nc2ccc3ncccc3c2)c(O)c1 | 28.7% (inactive) |
| Oc1ccc(C=Nc2cccc3ncccc23)c(O)c1 | 14.6% (inactive) |
| Cc1nc2ccccc2nc1N/N=C/c1ccc(O)cc1O | 25.3% (inactive) |
| Oc1ccc(C=NC2CCCCC2)c(O)c1 | 11.3% (inactive) |
| Cc1cc(C=O)c(O)cc1O | -34.1% (inactive) |
| Cc1oc(/N=C/c2ccc(O)cc2O)c(C#N)c1C | -15.2% (inactive) |
| CCOc1ccccc1NC1=NC2CS(=O)(=O)CC2S1 (configuration not stated) | 6.45% (inactive) |
| Cc1ccc(-c2cc(N)nc(-c3ccccc3)c2)cc1 | 20.1% (inactive) |
| O=C(CN(C(=O)CNS(=O)(=O)c1ccccc1)C1CCCC1)NCc1ccco1 | 20.2% (inactive) |
| CCN1CCN(c2cc(C)c3cc(NC(=S)N4CCN(c5ccccc5F)CC4)ccc3n2)CC1 | -5.31% (inactive) |
| COc1cccc(NC(=O)N2CCCC(C(=O)Nc3ccccc3OC)C2)c1 (configuration not stated) | -17.7% (inactive) |
| COc1ccccc1NC(=O)CN1CCN(c2ccccc2)CC1 | 11.5% (inactive) |
| O=S(=O)(Nc1cccc(-c2cn3c(n2)SCC3)c1)c1ccc(F)cc1F | -3.71% (inactive) |
| NC(=O)Oc1cccc(OC(N)=O)c1 | 36.5% (inactive) |
| CC(=O)c1ccc(OC(=O)c2cc3ccccc3oc2=O)cc1 | -13% (inactive) |
| CCN(CC)c1cc(C)c2cc(NC(=O)c3ccccc3F)ccc2n1 | 6.11% (inactive) |
| COc1ccc(-n2cnc3c(sc4nc(N5CCOCC5)c5c(c43)CCCC5)c2=O)cc1 | -5.75% (inactive) |
| O=C(CCCCCn1c(=S)[nH]c2ccc(N3CCOCC3)cc2c1=O)NC1CCN(Cc2ccccc2)CC1 | -1.01% (inactive) |
| O=C(Nc1ccncc1)c1cc(-c2ccccn2)nc2ccccc12 | 26.8% (inactive) |
| CC(C)[C@H](NC(=O)c1ccccc1Cl)C(=O)Nc1nc(-c2ccccn2)cs1 | -20.5% (inactive) |
| Cc1cc(Cl)ccc1OCC(=O)Nc1nc(-c2cccnc2)cs1 | 16.9% (inactive) |
